The source of these data is publication PMC5540273 (PLoS ONE, 2017).

What all share (settings): concentration: 1 μM, replicates: in singlicate; n = 1
The test system of assay [1] is WNK1.
In assay [2] the test system is WNK2.
The subject of assay [3] is WNK3.
The subject of assay [4] is WNK4.
For assay [5], the system named is T1, YANK1.
T1 construct: gene STK32A

For assay [6], the system named is T2, YANK2.
T2 construct: gene STK32B

In assay [7] the test system is T3, YANK3.
T3 construct: gene STK32C

For assay [8], the system named is T4, YES.
T4 construct: gene YES1

Assay [9] has as its system T5, YSK1.
T5 construct: gene STK25

Assay [10] concerns T6, YSK4.
T6 construct: gene MAP3K19

Assay [11] has as its system ZAK.
For assay [12], the system named is ZAP70.
Assay [13] relates to T7, p38-alpha.
T7 construct: gene MAPK14

Assay [14] relates to T8, p38-beta.
T8 construct: gene MAPK11

Assay [15] deals with p38-delta.
Assay [16] concerns T9, p38-gamma.
T9 construct: gene MAPK12
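Further: KINOMEscan kinase panel screen.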

As to `COc1cccc(-c2nc(-c3ccccc3)[nH]c2-c2ccncc2)c1` [SB-610250], the “%Inh” value was 9% in assay [1]; 0% in assay [2]; 33% in [3]; 29% in assay [4]; 10% in assay [5]; 4% in assay [6]. Moreover, the “%Inh” value in [7] was 0%; in assay [8], 8%; in assay [9] it was 100%; in assay [10] it was 100%; in [11], 5%; in assay [12], 0%. Also, the “%Inh” value came to 98.2% in assay [13], 32% in assay [14], 44% in assay [15] and 0% in assay [16].

For the compound `COC(=O)Nc1nc2ccc(Oc3ccc(CC(=O)Nc4cc(C(F)(F)F)ccc4F)cc3)cc2[nH]1` [GW680903], the “%Inh” value in [1] amounted to 0%; in assay [2] it was 4%; in assay [3], 21%; in [4], 48%; in assay [5], 9%; in [6] it was 0%. Also, the “%Inh” value in [7] turned out to be 0%; in [8], 8%; in assay [9], 3%; in [10], 42%; in [11], 91.6%; in assay [12] it was 38%. Also, the “%Inh” value in assay [13] is listed as 6%; in assay [14], 0%; in [15] it was 47%; in assay [16] it was 0%.

Regarding `CC(C)NCC(Cc1ccccc1)NC(=O)c1cc(Br)c(-c2ccnc3[nH]ccc23)s1.Cl.Cl` (stereo not shown) [GSK1383281], the “%Inh” value in assay [1] stood at 0%; in assay [2], 0%; in assay [3], 0%; in assay [4] it was 18%; in [5] it was 21%; in assay [6] it was 0%. The “%Inh” value was 0% in [7]; 0% in assay [8]; 40% in [9]; 83% in [10]; 73% in assay [11]; 0% in assay [12]. The “%Inh” value came out at 0% in assay [13], 0% in assay [14], 16% in assay [15] and 0% in [16].

As to `O=C(Nc1n[nH]c2nc(-c3ccccc3)ccc12)C1CC1` [SB-708999], the “%Inh” value in assay [1] turned out to be 15%; in [2] it was 37%; in assay [3] it was 36%; in assay [4], 60%; in assay [5], 0%; in assay [6] it was 0%. Besides, the “%Inh” value in assay [7] is 28%; in [8] it was 1%; in assay [9], 0%; in [10], 93.9%; in assay [11], 15%; in assay [12], 19%. In addition, the “%Inh” value in [13] turned out to be 10%; in [14], 29%; in assay [15], 25%; in [16] it was 2%.

Take `Cl.Cl.NC(CNC(=O)c1cc(Br)c(-c2ccnc3[nH]ccc23)s1)c1ccccc1` (stereo not shown) [GSK1322949]: the “%Inh” value in assay [1] was found to be 1%; in assay [2], 0%; in assay [3] it was 24%; in [4], 20%; in assay [5], 22%; in [6] it was 0%. Moreover, the “%Inh” value amounted to 0% in assay [7]; 2% in assay [8]; 28% in [9]; 94.8% in assay [10]; 11% in [11]; 0% in [12]. For the same compound, the “%Inh” value in [13] worked out at 23%; in assay [14], 0%; in [15], 14%; in assay [16], 50%.

Regarding `COc1cc(Nc2nccc(N3CCC(NC(=O)Nc4ccc5c(c4)OCO5)C3)n2)cc(OC)c1OC` (stereo not shown) [GSK1379766], the “%Inh” value in assay [1] worked out at 11%; in assay [2], 11%; in [3], 46%; in assay [4] it was 5%; in assay [5], 0%; in assay [6] it was 0%. In addition, the “%Inh” value in assay [7] is reported as 6%; in [8], 7%; in [9] it was 0%; in [10], 45%; in [11] it was 34%; in [12], 0%. The “%Inh” value in assay [13] was 0%; in assay [14], 0%; in assay [15] it was 24%; in [16], 0%.

In the case of `O=C(Nc1n[nH]c2cc(-c3cccs3)ccc12)C1CC1` [SB-731284], the “%Inh” value in assay [1] is on record as 40%; in [2] it was 0%; in assay [3] it was 0%; in assay [4], 0%; in [5], 19%; in [6], 0%. Further, the “%Inh” value was found to be 0% in assay [7]; 0% in assay [8]; 0% in assay [9]; 94% in assay [10]; 22% in assay [11]; 12% in assay [12]. Further, the “%Inh” value in assay [13] came to 0%; in [14], 0%; in assay [15], 0%; in assay [16], 22%.

For `O=C(O)C(F)(F)F.O=c1[nH]ccc2nc(N[C@@H]3CCNC3)nc(Nc3cc(Cl)cc(Cl)c3)c12` [GSK2188764], the “%Inh” value was 8% in assay [1]; 26% in assay [2]; 30% in assay [3]; 0% in assay [4]; 40% in [5]; 0% in assay [6]. For the same compound, the “%Inh” value in assay [7] was 9%; in assay [8], 12%; in [9], 82%; in assay [10], 99.7%; in [11], 0%; in assay [12], 1%. In addition, the “%Inh” value is 0% in assay [13], 0% in assay [14], 18% in assay [15] and 23% in assay [16].

Regarding `Fc1cc(Cl)ccc1Nc1ccnc2cc(-c3ccc(CN4CCOCC4)o3)ccc12` [GW560109], the “%Inh” value in assay [1] came to 10%; in [2], 4%; in [3] it was 1%; in [4] it was 8%; in [5] it was 8%; in assay [6], 21%. In addition, the “%Inh” value in assay [7] is on record as 24%; in assay [8], 84%; in [9], 0%; in assay [10], 71%; in assay [11], 50%; in assay [12], 3%. Moreover, the “%Inh” value is listed as 28% in assay [13], 0% in assay [14], 25% in assay [15] and 0% in [16].

For the compound `CN(c1ccc(NC(=O)N2CCN(CCCN3CCOCC3)CC2)cc1)c1ccnc(Nc2ccc(CS(C)(=O)=O)cc2)n1.Cl` [GW830899], the “%Inh” value in assay [1], in assay [2], in assay [3], in assay [4], in assay [5] and in [6] was 0% throughout. Further, the “%Inh” value is recorded as 0% in [7]; 4% in assay [8]; 0% in assay [9]; 81% in [10]; 5% in [11]; 0% in assay [12]. Also, the “%Inh” value in [13] is recorded as 9%; in assay [14], 0%; in [15], 0%; in [16], 41%.

In the case of `N#Cc1cnc2cc(-c3cnc(CNCCN4CCOCC4)s3)ccc2c1Nc1ccc(Oc2ccccc2)cc1` [GW664114], the “%Inh” value came to 74% in assay [1]; 95.9% in assay [2]; 94.2% in [3]; 89% in [4]; 0% in [5]; 0% in assay [6]. The “%Inh” value worked out at 0% in assay [7]; 97.1% in [8]; 19% in assay [9]; 97% in [10]; 95.6% in assay [11]; 59% in [12]. Also, the “%Inh” value is listed as 0% in [13], 0% in assay [14], 37% in [15] and 0% in assay [16].

Consider `Nc1cccc(-c2ccc3c(N)n[nH]c3c2)c1` [GSK2193613], for which the “%Inh” value in [1] was 6%; in assay [2], 0%; in assay [3], 7%; in assay [4], 0%; in assay [5], 9%; in assay [6], 0%. Further, the “%Inh” value in assay [7] came to 25%; in assay [8], 0%; in assay [9], 22%; in [10], 96.4%; in assay [11], 11%; in assay [12] it was 0%. For the same compound, the “%Inh” value in assay [13] amounted to 6%; in assay [14] it was 0%; in [15], 17%; in assay [16] it was 45%.

Turning to `O=C(O)C(F)(F)F.O=c1[nH]ccc2nc(N[C@@H]3CCNC3)nc(Nc3ccc4c(c3)S(=O)(=O)CC4)c12` [GSK2181306], the “%Inh” value is on record as 0% in [1]; 29% in assay [2]; 0% in assay [3]; 0% in assay [4]; 70% in [5]; 0% in assay [6]. The “%Inh” value in assay [7] is reported as 8%; in [8], 20%; in assay [9], 97.4%; in assay [10], 99.7%; in [11], 0%; in [12], 1%. Besides, the “%Inh” value in [13] was found to be 0%; in [14], 0%; in [15], 44%; in assay [16] it was 23%.
